The full data set covers some 7,900 targets. This sample favours those with a hit. About 0.6% of all pairs of compound and target were hits. A number with no mark means an inactive call.
What was measured:
Assay in all cases: log2 fold change, soluble protein after heating vs DMSO (PISA); higher = thermal stabilisation; K562 cells, 10 uM, 30 min; active = over 0.2 and 3.5 SD of the protein, either way, in both replicates (recomputed)
[1] = compound: CN1CCN(CCOc2cc(OC3CCOCC3)c3c(Nc4c(Cl)ccc5c4OCO5)ncnc3c2)CC1 [saracatinib]
In short: (§1)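 K562 cells at 2×10^6 cells/mL were treated for 30 min with 10 μM compound, and aliquots were heated for 3 min over 48°C-58°C before pooling. Extraction used PBS with 0.5% NP-40 at 4°C, and soluble protein was the supernatant after 21,000xg for 90 min, measured by TMTpro 16plex LC-MS/MS with channel sums equalised. Thermal stability values, relative to control samples and from duplicates, are log2 fold changes.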

[2] = compound: CN1CCN(c2nc(C3=C(c4c[nH]c5ccccc45)C(=O)NC3=O)c3ccccc3n2)CC1 [sotrastaurin]
In short: as §1

[3] = compound: CN1CC[C@H](c2c(O)cc(O)c3c(=O)cc(-c4ccccc4Cl)oc23)[C@H](O)C1 [alvocidib]
In short: as §1

[4] = compound: CN1CCc2c(c3ccccc3n2Cc2ccc(C(=O)NO)cc2)C1 [Tubastatin A]
In short: as §1

[5] = compound: CNC(=O)C1=CC=CC=C1NC2=NC(=NC=C2Cl)NC3=C(C=C(C=C3)N4CCOCC4)OC
In short: as §1

[6] = compound: CNC(=O)c1ccc(Nc2ncc(C(F)(F)F)c(NCc3nccnc3N(C)S(C)(=O)=O)n2)cc1 [defactinib]
In short: as §1

[7] = compound: CNCc1ccc(-c2[nH]c3cc(F)cc4c3c2CCNC4=O)cc1 [rucaparib]
In short: as §1

[8] = compound: CNc1nc(-c2ccc3c(N)n[nH]c3c2)cc(N2C[C@@H](C(=O)NC3CCCCC3)CC[C@H]2C)n1
In short: as §1

[9] = compound: COC(=O)N[C@@H](C)CNc1nccc(-c2cn(C(C)C)nc2-c2cc(Cl)cc(NS(C)(=O)=O)c2F)n1 [encorafenib]
In short: as §1

[10] = compound: COC(=O)[C@H](CCSC)NC(=O)C1=C(C=C(C=C1)NC[C@H](CS)N)C2=CC=CC=C2
In short: as §1

Chain of UniProt Q9P289 (Q9P289 whole entry, looked up): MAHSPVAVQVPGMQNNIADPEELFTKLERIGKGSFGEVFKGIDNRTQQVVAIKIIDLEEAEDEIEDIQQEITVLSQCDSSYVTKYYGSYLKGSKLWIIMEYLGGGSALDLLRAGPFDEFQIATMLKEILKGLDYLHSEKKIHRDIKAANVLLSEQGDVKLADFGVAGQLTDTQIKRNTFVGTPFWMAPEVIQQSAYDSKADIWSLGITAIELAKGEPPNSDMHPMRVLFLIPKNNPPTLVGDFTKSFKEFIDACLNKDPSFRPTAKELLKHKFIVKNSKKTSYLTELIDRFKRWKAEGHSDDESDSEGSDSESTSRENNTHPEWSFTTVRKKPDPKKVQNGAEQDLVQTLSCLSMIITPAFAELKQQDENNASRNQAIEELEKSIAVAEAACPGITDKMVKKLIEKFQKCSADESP
Chain of UniProt Q969G3 (Q969G3 whole entry, looked up): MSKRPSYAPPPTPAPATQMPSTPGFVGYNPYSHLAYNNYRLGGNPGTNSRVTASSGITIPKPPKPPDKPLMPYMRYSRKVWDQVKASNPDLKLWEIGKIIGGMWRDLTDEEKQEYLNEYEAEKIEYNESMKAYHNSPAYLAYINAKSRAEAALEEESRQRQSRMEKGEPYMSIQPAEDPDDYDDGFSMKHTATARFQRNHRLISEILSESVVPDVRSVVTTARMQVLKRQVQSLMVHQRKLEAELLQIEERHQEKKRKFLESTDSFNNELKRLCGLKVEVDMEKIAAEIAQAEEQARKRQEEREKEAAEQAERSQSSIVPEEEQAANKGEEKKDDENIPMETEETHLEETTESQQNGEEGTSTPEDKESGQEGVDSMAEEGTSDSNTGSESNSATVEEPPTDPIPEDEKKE
Chain of UniProt Q9NZD8 (Q9NZD8 whole entry, looked up): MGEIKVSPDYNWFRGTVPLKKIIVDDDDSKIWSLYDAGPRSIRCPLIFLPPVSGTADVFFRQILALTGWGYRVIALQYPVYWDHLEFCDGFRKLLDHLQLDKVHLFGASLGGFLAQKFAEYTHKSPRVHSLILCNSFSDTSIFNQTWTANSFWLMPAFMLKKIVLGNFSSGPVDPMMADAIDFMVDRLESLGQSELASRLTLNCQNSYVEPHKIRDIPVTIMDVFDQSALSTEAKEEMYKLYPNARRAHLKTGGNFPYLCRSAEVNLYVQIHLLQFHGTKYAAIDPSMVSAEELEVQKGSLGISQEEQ
Chain of UniProt Q96CQ1 (Q96CQ1 whole entry, looked up): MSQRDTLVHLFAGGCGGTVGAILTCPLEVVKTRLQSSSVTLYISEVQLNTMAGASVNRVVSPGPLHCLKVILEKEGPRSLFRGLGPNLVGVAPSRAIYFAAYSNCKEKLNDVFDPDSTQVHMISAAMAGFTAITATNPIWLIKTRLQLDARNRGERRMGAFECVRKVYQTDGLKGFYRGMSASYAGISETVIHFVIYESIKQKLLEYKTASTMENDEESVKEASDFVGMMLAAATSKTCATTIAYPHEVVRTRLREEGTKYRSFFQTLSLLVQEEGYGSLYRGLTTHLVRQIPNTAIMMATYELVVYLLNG
Chain of UniProt P51571 (P51571 whole entry, looked up): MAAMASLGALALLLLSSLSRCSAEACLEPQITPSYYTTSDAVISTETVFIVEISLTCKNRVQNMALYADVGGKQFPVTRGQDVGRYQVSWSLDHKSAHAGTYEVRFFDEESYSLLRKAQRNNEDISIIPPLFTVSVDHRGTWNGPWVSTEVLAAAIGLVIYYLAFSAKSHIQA
Chain of UniProt Q16842 (Q16842 whole entry, looked up): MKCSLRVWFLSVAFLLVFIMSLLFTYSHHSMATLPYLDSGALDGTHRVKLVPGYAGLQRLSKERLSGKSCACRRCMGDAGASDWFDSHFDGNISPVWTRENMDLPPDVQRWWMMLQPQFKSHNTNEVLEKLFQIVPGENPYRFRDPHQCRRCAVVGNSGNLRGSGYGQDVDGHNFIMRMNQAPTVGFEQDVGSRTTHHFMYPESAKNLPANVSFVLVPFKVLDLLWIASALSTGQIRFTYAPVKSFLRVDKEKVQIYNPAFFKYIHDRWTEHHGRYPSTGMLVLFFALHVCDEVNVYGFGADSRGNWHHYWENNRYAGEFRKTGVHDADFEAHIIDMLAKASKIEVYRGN
Chain of UniProt Q658P3 (Q658P3 whole entry, looked up): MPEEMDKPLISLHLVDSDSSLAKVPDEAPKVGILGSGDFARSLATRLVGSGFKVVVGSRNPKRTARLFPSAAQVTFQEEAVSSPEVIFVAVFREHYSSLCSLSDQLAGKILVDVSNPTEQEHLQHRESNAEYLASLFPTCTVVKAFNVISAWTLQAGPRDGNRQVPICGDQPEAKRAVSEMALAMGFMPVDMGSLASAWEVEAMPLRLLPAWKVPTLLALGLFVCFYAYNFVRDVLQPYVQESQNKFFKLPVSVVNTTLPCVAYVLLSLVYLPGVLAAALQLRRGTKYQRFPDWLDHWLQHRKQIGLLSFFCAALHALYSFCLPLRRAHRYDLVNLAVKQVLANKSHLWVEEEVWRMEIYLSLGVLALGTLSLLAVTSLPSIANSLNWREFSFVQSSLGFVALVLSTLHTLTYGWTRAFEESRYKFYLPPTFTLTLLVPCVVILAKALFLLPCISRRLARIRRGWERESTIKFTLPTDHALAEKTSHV
Chain of UniProt O75494 (O75494 whole entry, looked up): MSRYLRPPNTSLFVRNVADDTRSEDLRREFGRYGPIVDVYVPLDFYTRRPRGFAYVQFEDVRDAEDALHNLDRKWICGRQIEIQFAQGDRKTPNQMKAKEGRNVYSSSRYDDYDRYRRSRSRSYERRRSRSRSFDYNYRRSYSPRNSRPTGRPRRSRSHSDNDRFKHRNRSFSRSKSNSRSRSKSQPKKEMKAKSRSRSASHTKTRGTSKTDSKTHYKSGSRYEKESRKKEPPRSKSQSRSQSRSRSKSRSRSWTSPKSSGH
Chain of UniProt Q08945 (Q08945 whole entry, looked up): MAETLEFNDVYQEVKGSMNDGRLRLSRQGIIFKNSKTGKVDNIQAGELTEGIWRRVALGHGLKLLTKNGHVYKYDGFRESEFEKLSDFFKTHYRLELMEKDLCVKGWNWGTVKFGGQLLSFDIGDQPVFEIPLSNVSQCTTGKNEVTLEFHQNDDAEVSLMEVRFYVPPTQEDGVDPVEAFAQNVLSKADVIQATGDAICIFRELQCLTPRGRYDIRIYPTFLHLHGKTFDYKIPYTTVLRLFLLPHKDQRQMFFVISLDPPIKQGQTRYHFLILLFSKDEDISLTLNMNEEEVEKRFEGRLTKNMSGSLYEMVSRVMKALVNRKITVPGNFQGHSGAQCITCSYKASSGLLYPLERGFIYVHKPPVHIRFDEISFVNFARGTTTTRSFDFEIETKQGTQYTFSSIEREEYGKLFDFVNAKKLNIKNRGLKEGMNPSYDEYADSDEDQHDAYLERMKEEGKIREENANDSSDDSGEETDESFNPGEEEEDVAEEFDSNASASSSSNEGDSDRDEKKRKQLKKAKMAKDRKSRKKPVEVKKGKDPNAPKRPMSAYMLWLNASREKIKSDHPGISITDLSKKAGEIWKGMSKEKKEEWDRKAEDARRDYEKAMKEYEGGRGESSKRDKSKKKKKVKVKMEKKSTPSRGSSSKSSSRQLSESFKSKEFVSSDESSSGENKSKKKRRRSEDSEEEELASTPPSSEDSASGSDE
Chain of UniProt Q9H2K8 (Q9H2K8 whole entry, looked up): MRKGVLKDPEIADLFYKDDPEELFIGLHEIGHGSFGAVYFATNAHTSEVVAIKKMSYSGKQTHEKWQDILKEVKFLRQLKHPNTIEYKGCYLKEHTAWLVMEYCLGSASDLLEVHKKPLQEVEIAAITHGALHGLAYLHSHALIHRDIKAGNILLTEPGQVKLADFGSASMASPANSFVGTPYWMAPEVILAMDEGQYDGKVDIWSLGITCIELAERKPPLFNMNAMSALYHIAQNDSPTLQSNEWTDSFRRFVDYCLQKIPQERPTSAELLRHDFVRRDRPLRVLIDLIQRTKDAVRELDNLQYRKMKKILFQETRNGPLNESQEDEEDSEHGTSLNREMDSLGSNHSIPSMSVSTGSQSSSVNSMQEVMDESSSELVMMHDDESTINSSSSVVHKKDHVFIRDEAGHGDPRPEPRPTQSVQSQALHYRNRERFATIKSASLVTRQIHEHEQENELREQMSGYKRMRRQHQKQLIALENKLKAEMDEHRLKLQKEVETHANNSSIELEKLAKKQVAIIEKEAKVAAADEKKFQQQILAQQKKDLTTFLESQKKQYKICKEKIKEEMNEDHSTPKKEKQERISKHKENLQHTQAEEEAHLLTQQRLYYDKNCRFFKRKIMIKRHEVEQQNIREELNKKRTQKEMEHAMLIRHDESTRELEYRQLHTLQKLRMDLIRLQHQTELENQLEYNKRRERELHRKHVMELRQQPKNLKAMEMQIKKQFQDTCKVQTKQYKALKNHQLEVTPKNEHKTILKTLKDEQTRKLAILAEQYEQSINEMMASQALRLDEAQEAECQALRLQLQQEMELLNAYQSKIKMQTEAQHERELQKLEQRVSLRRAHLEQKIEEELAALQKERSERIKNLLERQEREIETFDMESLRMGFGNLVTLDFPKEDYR
Chain of UniProt Q00059 (Q00059 whole entry, looked up): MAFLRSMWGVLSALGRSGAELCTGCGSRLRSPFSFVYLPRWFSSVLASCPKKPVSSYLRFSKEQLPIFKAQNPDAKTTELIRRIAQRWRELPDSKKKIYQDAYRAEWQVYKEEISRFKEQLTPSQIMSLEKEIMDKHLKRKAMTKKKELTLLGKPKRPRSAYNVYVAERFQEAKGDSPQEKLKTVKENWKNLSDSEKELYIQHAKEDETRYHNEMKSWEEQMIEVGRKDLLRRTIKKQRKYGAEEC
Chain of UniProt Q9Y5L4 (Q9Y5L4 whole entry, looked up): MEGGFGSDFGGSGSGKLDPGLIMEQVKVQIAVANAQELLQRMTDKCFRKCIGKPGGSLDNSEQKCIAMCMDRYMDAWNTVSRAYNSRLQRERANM
Chain of UniProt Q16385 (Q16385 whole entry, looked up): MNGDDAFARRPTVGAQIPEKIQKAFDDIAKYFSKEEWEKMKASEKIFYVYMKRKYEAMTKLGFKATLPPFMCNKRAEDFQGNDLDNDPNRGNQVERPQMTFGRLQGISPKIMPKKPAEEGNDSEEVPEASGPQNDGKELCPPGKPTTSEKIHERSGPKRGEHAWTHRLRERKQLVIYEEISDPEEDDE

| Target | log2 fold change [1] | log2 fold change [2] | log2 fold change [3] | log2 fold change [4] | log2 fold change [5] | log2 fold change [6] | log2 fold change [7] | log2 fold change [8] | log2 fold change [9] | log2 fold change [10] |
| --- | --- | --- | --- | --- | --- | --- | --- | --- | --- | --- |
| TIMM21 (UniProt Q9BVV7) | 0 | -0.001 | -0.05 | -0.048 | -0.025 | -0.007 | -0.04 | -0.016 | 0.063 | 0.051 |
| SMARCE1 (UniProt Q969G3) | -0.036 | -0.204 | -0.033 | 0.018 | -0.032 | 0.579 (active) | -0.016 | 0.023 | 0.166 | -0.199 |
| TAOK3 (UniProt Q9H2K8) | -0.002 | -0.089 | -0.062 | 0.042 | -0.031 | -0.109 | -0.013 | 0.019 | 0.052 | -0.044 |
| SPG21 (UniProt Q9NZD8) | 0.007 | -0.005 | -0.097 | 0.016 | -0.015 | -0.134 | 0.089 | 0.211 | -0.022 | 0.01 |
| TJP2 isoform 7 (UniProt Q9UDY2) | -0.074 | -0.151 | -0.067 | 0.047 | -0.06 | -0.211 | 0.051 | 0.054 | 0.066 | -0.097 |
| STK26 (UniProt Q9P289) | -0.027 | 0.009 | 0.018 | -0.049 | -0.057 | 0.067 | -0.005 | -0.001 | 0.032 | 0.054 |
| STK39 (UniProt Q9UEW8) | -0.014 | -0.017 | 0.013 | 0.009 | -0.045 | -0.015 | 0.014 | -0.008 | 0.039 | 0.056 |
| STEAP3 isoform 2 (UniProt Q658P3) | -0.02 | -0.027 | -0.059 | -0.027 | -0.025 | -0.067 | 0.055 | -0.024 | 0.012 | 0.006 |
| SPCS2 (UniProt Q15005) | -0.029 | -0.054 | -0.058 | -0.026 | 0.062 | -0.026 | -0.062 | 0.038 | 0.044 | 0.021 |
| ST3GAL2 (UniProt Q16842) | -0.103 | 0.036 | -0.017 | 0.107 | 0.129 | -0.02 | 0.093 | 0.138 | 0.06 | -0.136 |
| SLC35A1 (UniProt P78382) | 0.038 | 0.015 | 0.006 | -0.038 | -0.016 | -0.198 | 0.048 | -0.112 | 0.043 | -0.211 |
| TM9SF2 (UniProt Q99805) | 0.038 | -0.01 | -0.039 | -0.001 | 0.005 | 0.006 | 0.015 | -0.031 | 0.001 | -0.069 |
| SSX2 (UniProt Q16385) | 0.017 | -0.028 | 0.024 | 0.062 | 0.066 | -0.114 | 0.025 | -0.078 | 0.021 | -0.012 |
| SNX12 isoform 1 (UniProt Q9UMY4) | 0.035 | 0.07 | 0 | 0.013 | 0.059 | -0.025 | -0.025 | -0.028 | 0.15 | -0.037 |
| SSB (UniProt P05455) | -0.001 | -0.158 | -0.123 | 0.015 | 0.016 | -0.187 | -0.031 | -0.089 | 0 | 0.042 |
| SRSF10 (UniProt O75494) | -0.002 | 0.041 | 0.338 | -0.009 | -0.053 | 0.233 | 0.314 | 0.068 | 0.133 | 0.14 |
| SYNE1 (UniProt Q8NF91) | -0.054 | -0.086 | 0.011 | 0.193 | -0.14 | -0.092 | -0.039 | 0.045 | -0.101 | 0.076 |
| TFAM (UniProt Q00059) | -0.017 | 0.052 | 0.116 | 0.052 | -0.008 | 0.107 | 0.042 | -0.01 | 0.039 | 0.047 |
| ST6GAL1 (UniProt P15907) | -0.001 | 0.018 | 0.006 | 0.026 | 0.159 | -0.03 | 0.004 | 0.05 | 0.037 | -0.08 |
| SPART (UniProt Q8N0X7) | -0.03 | -0.011 | -0.063 | -0.05 | 0.001 | -0.109 | -0.02 | -0.032 | 0.027 | -0.014 |
| SSRP1 (UniProt Q08945) | 0.01 | -0.049 | -0.157 | 0.099 | -0.052 | -0.23 (active) | -0.038 | -0.045 | 0.048 | -0.05 |
| STOM (UniProt P27105) | -0.015 | 0.039 | 0.169 | 0.016 | -0.019 | 0.068 | 0.006 | -0.03 | 0.016 | 0.002 |
| STAM2 (UniProt O75886) | -0.093 | -0.011 | -0.097 | -0.014 | 0.035 | -0.095 | -0.035 | -0.02 | 0.027 | -0.019 |
| TBC1D24 (UniProt Q9ULP9) | -0.025 | -0.016 | -0.379 (active) | -0.044 | -0.075 | -0.106 | -0.148 | 0.077 | -0.011 | -0.005 |
| SSR4 (UniProt P51571) | -0.008 | 0.013 | -0.035 | 0.006 | 0.014 | 0.015 | 0 | 0.004 | -0.028 | -0.007 |
| SYMPK (UniProt Q92797) | -0.058 | -0.205 | -0.2 | 0.258 | 0.008 | -0.245 | 0.09 | 0.007 | 0.079 | -0.022 |
| STK38 (UniProt Q15208) | -0.02 | -0.055 | -0.12 | -0.016 | -0.073 | -0.127 | 0.058 | 0.005 | 0.104 | -0.064 |
| TIMM13 (UniProt Q9Y5L4) | 0.065 | -0.007 | -0.035 | -0.007 | 0.007 | -0.038 | -0.028 | 0.043 | 0.044 | 0 |
| SLC25A36 (UniProt Q96CQ1) | 0.233 | -0.057 | -0.018 | -0.027 | 0.013 | 0.011 | 0.066 | 0.016 | -0.055 | 0.162 |

From the supplement of paper PMC10849652
